The values below come from PubChem BioAssay.

A number with no mark means an inactive call. For part of these data: Results with a measured potency or affinity are listed apart. Calls of active or inactive are those of the source. Unless noted, no rule for the calls is given here.

A short description of assay [1]: antimalarial activity against Dd2 strain (AID 2302;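 active = growth inhibition above 50% at the single 2 µM test dose, taken to imply half-maximal potency below 2 µM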;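 also: 0% = DMSO untreated growth and 100% = chloroquine plus artemisinin killed control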). The conditions noted are these: P. falciparum Dd2 in RBCs, LDH growth readout, 72 h; at 2 µM; hits give high values.
Assay [2] in a line: HepG2 cytotoxicity, primary screen, cytotoxicity control for P. falciparum antimalarial project, cell-based, ATP luminescence (AID 2303;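 active = inhibition above 50%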;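 also: 0% = DMSO wells and 100% = digitonin-killed cells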). The conditions noted are these: HepG2 viability, 24-48 h, at 10 µM, hits give high values.
The target in assay [3] is L-lactate dehydrogenase (Plasmodium falciparum (isolate CDC / Honduras)) (UniProt Q27743). Briefly: PfLDH activity inhibition – cell lysate, 3D7 strain, counter-screen for P. falciparum growth inhibition project (AID 2304).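 Also: 0% = vehicle and 100% = reference inhibitor.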 The conditions noted are these: P. falciparum 3D7 crude extract, LDH APAD/NBT absorbance; at 2 µM; hits give high values.
Sequence of L-lactate dehydrogenase (Plasmodium falciparum (isolate CDC / Honduras)) (Q27743 whole entry, looked up): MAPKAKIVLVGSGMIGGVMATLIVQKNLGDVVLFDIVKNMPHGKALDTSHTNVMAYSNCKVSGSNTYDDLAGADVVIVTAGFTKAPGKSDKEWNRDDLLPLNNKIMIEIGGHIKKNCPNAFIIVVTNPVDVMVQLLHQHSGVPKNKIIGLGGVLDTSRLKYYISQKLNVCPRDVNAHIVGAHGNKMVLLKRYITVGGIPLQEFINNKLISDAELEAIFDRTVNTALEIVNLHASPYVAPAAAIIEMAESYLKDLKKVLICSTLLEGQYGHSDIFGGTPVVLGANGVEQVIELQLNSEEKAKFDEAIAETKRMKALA
Assay [4] in a line: inhibition of 3D7 malaria parasite growth – strain 3D7 (AID 2306).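 Also: 0% = DMSO wells and 100% = chloroquine plus artemisinin control wells.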 The conditions noted are these: P. falciparum 3D7 erythrocytic growth, LDH absorbance, 72 h; at 2 µM; hits give high values.
Assay [5] addresses Calcium-dependent protein kinase 1 (Plasmodium falciparum (isolate 3D7)) (UniProt P62344). Briefly: PfCDPK1 kinase inhibitors, biochemical, TCAMS library (AID 1159585; cut-off not given, nearly all actives have IC50 up to about 0.98 µM;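 also: inhibitors leave more ATP so luminescence rises with inhibition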). The conditions noted are these: recombinant PfCDPK1, Kinase-Glo ATP depletion luminescence.
For assay [6], the target named is Plasmodium falciparum protein kinase 6 (PK6, PF3D7_1337100) (UniProt Q8IDW1). As to the kind of experiment: PfPK6 kinase inhibitors, biochemical, TCAMS library (AID 1159586). The conditions noted are these: recombinant PfPK6, Kinase-Glo ATP depletion luminescence.
Sequence of Plasmodium falciparum protein kinase 6 (PK6, PF3D7_1337100) (Q8IDW1 1-305): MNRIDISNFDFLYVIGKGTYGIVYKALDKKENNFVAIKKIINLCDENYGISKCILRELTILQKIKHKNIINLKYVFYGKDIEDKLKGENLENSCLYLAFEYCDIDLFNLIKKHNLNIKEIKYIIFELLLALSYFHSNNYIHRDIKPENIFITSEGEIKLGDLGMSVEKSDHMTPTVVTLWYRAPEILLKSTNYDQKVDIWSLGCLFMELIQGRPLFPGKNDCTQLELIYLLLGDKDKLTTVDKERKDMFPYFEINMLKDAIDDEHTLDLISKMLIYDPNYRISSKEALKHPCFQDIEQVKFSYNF
Assay [7] addresses Protein kinase 7 (PK7), Plasmodium falciparum 3D7 (PF3D7_0213400) (UniProt Q7YTF7). Briefly: inhibition of Plasmodium PK7 catalytic activity – biochemical, TCAMS antimalarial set, Kinase-Glo luminescence (AID 1159587). The conditions noted are these: recombinant PfPK7, Kinase-Glo ATP depletion luminescence.
The target of assay [8] is Calcium-dependent protein kinase 4 (Plasmodium falciparum (isolate 3D7)) (UniProt Q8IBS5). As to the kind of experiment: PfCDPK4 kinase inhibitors, biochemical, TCAMS library (AID 1159588; cut-off not given, nearly all actives have IC50 up to about 0.91 µM). The conditions noted are these: recombinant PfCDPK4, Kinase-Glo ATP depletion luminescence.
Sequence of Calcium-dependent protein kinase 4 (Plasmodium falciparum (isolate 3D7)) (Q8IBS5 whole entry, looked up): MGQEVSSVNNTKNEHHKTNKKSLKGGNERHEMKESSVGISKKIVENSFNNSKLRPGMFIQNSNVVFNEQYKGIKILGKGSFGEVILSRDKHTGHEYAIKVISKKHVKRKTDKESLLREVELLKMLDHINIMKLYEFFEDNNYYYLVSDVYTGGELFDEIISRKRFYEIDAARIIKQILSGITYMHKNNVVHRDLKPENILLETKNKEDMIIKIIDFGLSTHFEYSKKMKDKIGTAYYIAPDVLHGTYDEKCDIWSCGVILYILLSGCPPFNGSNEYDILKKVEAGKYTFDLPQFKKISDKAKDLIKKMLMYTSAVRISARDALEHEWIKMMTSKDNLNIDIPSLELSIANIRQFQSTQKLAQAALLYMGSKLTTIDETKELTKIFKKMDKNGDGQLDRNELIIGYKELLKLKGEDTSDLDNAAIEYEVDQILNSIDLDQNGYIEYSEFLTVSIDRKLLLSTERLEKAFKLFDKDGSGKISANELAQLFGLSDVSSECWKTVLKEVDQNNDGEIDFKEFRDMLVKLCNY

Sequence of Calcium-dependent protein kinase 1 (Plasmodium falciparum (isolate 3D7)) (P62344 whole entry, looked up): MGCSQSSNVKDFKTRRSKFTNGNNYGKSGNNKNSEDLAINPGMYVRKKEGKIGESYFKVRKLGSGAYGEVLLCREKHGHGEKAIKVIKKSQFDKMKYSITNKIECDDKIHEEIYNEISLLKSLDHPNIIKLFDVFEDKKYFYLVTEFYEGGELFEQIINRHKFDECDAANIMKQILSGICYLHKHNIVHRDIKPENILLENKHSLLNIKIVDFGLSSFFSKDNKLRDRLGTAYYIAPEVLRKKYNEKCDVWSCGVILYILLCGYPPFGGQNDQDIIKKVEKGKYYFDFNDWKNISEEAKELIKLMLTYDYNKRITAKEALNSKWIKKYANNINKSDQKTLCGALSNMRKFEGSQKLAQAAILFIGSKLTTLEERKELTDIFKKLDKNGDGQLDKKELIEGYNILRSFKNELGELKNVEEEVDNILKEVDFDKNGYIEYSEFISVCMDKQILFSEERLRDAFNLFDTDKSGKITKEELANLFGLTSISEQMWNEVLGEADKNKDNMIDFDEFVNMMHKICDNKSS
Sequence of Protein kinase 7 (PK7), Plasmodium falciparum 3D7 (PF3D7_0213400) (Q7YTF7 1-343): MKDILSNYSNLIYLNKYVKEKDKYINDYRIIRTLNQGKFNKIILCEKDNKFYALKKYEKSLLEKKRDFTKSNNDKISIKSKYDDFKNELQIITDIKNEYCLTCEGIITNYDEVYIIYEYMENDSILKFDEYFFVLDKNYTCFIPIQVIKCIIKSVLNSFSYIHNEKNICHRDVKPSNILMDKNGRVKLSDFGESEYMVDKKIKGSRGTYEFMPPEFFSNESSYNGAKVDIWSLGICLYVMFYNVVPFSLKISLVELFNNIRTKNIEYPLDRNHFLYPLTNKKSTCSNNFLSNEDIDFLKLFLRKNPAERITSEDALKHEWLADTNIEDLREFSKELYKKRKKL

On to `O=C([C@@H]1CCCCN1c1ccc([N+](=O)[O-])c2ccccc12)N1CCN(c2ncccn2)CC1`, for which the growth inhibition in assay [1] was 5%; in assay [4], 97% (active). The inhibition in assay [2] is 50% (active); in assay [3] it was 5%. The outcome in assay [5], in assay [6], in assay [7] and in assay [8] was inactive.
As for `Cc1cccc(-c2nc(Nc3ccncc3)c3ccc([N+](=O)[O-])cc3n2)n1`, the growth inhibition in assay [1] was 13%; in assay [4], 87% (active). The inhibition in assay [2] was -9%; in assay [3], -1%. The result in assay [5], in assay [6], in assay [7] and in assay [8] was inactive.
Consider `CCCc1cc(Cc2cnc(N)nc2N)cc(CCC)c1OCCCCCC(=O)OCC`, for which the results for the growth inhibition in assay [1] and in assay [4] were -3% and 95% (active), respectively. Also, the inhibition in assay [2] was 12%; in assay [3], -1%. Besides, the result in assay [5], in assay [6], in assay [7] and in assay [8] was inactive.
With `CCCNCc1ccc(-c2ccc(CN(CCOC)C(=O)CCc3ccc(OC)cc3)cc2)nc1`, the growth inhibition was 29% in assay [1] and 98% (active) in assay [4]. Besides, the inhibition in assay [2] is 11%; in assay [3], -1%. The result in assay [5], in assay [6], in assay [7] and in assay [8] was inactive.
Consider `COc1ccc(CON2C(N)=NC(N)=NC2(C)C)cc1OC`, for which the results for the growth inhibition in assay [1] and in assay [4] were 97% (active) and 96% (active), respectively. The inhibition in assay [2] was 68% (active); in assay [3], 1%. The outcome in assay [5], in assay [6], in assay [7] and in assay [8] was inactive.
With `O=C(Cn1nc(Br)nc1[N+](=O)[O-])NCC1CCCCC1`, the values for the growth inhibition in assay [1] and in assay [4] were 57% (active) and 96% (active), respectively. Further, the inhibition was -8% in assay [2] and -5% in assay [3]. The outcome in assay [5], in assay [6], in assay [7] and in assay [8] was inactive.
`COc1ccc2nccc([C@@H](O)CN3CCC(NCCOc4cccc(F)c4F)CC3)c2c1`: the growth inhibition in assay [1] was 85% (active); in assay [4], 102% (active). In addition, the inhibition was 9% in assay [2] and 3% in assay [3]. For the same molecule, the result in assay [5], in assay [6], in assay [7] and in assay [8] was inactive.
In the case of `CCCS(=O)(=O)c1nc(S(=O)(=O)c2ccc(Cl)cc2)c(N2CCCCC2)s1`, the growth inhibition is 34% in assay [1] and 87% (active) in assay [4]. Further, the inhibition is 3% in assay [2] and -3% in assay [3]. In addition, the result in assay [5], in assay [6], in assay [7] and in assay [8] was inactive.
Turning to `CCc1sc(-c2cc(Cl)ccc2OC)nc1C(=O)NCCN1CCCCC1`, the values for the growth inhibition in assay [1] and in assay [4] were 28% and 100% (active), respectively. The inhibition in assay [2] was 3%; in assay [3] it was 2%. Moreover, the outcome in assay [5], in assay [6], in assay [7] and in assay [8] was inactive.
For the molecule `CC(C)NCc1ccc(-c2cccc(NC(=O)c3cccc(C#N)c3)c2)cc1`, the growth inhibition in assay [1] was 78% (active); in assay [4] it was 100% (active). Also, the inhibition is 9% in assay [2] and -6% in assay [3]. For the same molecule, the outcome in assay [5], in assay [6], in assay [7] and in assay [8] was inactive.
`CCN(CC)CCCN1CCN(C(=O)c2cccc(-c3noc(C(F)(F)F)n3)c2)CC1`: the growth inhibition is 74% (active) in assay [1] and 91% (active) in assay [4]. Also, the inhibition was -10% in assay [2] and 7% in assay [3]. Moreover, the result in assay [5], in assay [6], in assay [7] and in assay [8] was inactive.
With `CC(=O)Nc1ccc(C(=O)Nc2ccc(-c3csc(-c4nc5ccccc5[nH]4)c3)cc2)cn1`, the values for the growth inhibition in assay [1] and in assay [4] were -2% and 93% (active), respectively. The results for the inhibition in assay [2] and in assay [3] were 11% and -3%, respectively. In addition, the result in assay [5], in assay [6], in assay [7] and in assay [8] was inactive.
Consider `N#Cc1ccc(C(=O)Nc2cccc(-c3ccc(CN4CCCC4)cc3)c2)cc1`, for which the growth inhibition in assay [1] was -2%; in assay [4], 99% (active). Besides, the inhibition in assay [2] was 13%; in assay [3], -2%. The result in assay [5], in assay [6], in assay [7] and in assay [8] was inactive.
For `CN(c1ccccc1C(=O)Nc1cc(Cl)ccc1Oc1ccccc1)S(=O)(=O)c1ccccc1`, the growth inhibition in assay [1] is 42%; in assay [4], 99% (active). Moreover, the inhibition in assay [2] was 47%; in assay [3], 7%. For the same molecule, the result in assay [5], in assay [6], in assay [7] and in assay [8] was inactive.
Turning to `CCN(CC)CCN(Cc1ccc(-c2ccc(C(F)(F)F)cc2)cc1)C(=O)Cn1c(SCc2ccc(F)cc2)nc(=O)c2sccc21`, the figures for the growth inhibition in assay [1] and in assay [4] were 65% (active) and 101% (active), respectively. In addition, the inhibition is 51% (active) in assay [2] and -1% in assay [3]. Also, the result in assay [5], in assay [6], in assay [7] and in assay [8] was inactive.
`CC(CN(C)C)C(=O)Nc1cccc(-c2ccc(-c3nc4ccc(F)cc4[nH]3)cc2)c1` (stereo not drawn): the growth inhibition in assay [1] was 100% (active); in assay [4] it was 101% (active). For the same molecule, the inhibition in assay [2] is 11%; in assay [3], -1%. Moreover, the result in assay [5], in assay [6], in assay [7] and in assay [8] was inactive.
`Cc1ccc2c(c1)c(-c1ccccc1)c(-c1ccccc1)n2CC(O)CN1CCN(CC=Cc2ccccc2)CC1` (stereo not drawn): the growth inhibition in assay [1] and in assay [4] was 98% (active) in each case. In addition, the inhibition in assay [2] was 0%; in assay [3] it was 6%. For the same molecule, the result in assay [5], in assay [6], in assay [7] and in assay [8] was inactive.
In the case of `O=C(NC1CCN(Cc2ccccc2)CC1)c1ccc2c(=O)n(Cc3ccc(Cl)cc3)c(=S)[nH]c2c1`, the growth inhibition in assay [1] is 100% (active); in assay [4] it was 101% (active). Also, the inhibition in assay [2] was 16%; in assay [3] it was 5%. In addition, the result in assay [5], in assay [6], in assay [7] and in assay [8] was inactive.
For `COc1ccc2nccc(NC(=O)OC3CCC(NCc4ccc5c(n4)NC(=O)CS5)CC3)c2c1` (stereo not drawn), the growth inhibition in assay [1] is 39%; in assay [4] it was 98% (active). The inhibition in assay [2] is 9%; in assay [3], -6%. In addition, the outcome in assay [5], in assay [6], in assay [7] and in assay [8] was inactive.
For `COCCNCc1cccc(-c2cc3nccc(Nc4ccc(Oc5ccccc5)cc4)c3cc2Cl)c1`, the growth inhibition in assay [1] and in assay [4] was 99% (active) each time. Also, the values for the inhibition in assay [2] and in assay [3] were -8% and 1%, respectively. Moreover, the result in assay [5], in assay [6], in assay [7] and in assay [8] was inactive.
In the case of `CCOc1ccc(-c2nonc2NC(=O)c2ccc(F)cc2)cc1OCC`, the growth inhibition in assay [1] was 99% (active); in assay [4], 102% (active). Moreover, the inhibition in assay [2] is 36%; in assay [3], 0%. Besides, the result in assay [5], in assay [6], in assay [7] and in assay [8] was inactive.
